Source: PubChem BioAssay
This is one part of the list. Values without a mark were called inactive. Activity calls are given as the source filed them.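 Rule for the calls, unless noted: active = inhibition above the primary screen's cutoff, its mean inhibition plus 3 SD (cut at about 35% in these data); inactive = the rest.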

How the values were obtained:
[1] = molecular target: Glutathione S-transferase omega-1 (Homo sapiens) (UniProt P78417); experiment: GSTO1 inhibitor hit confirmation, counter-screen for RBBP9 inhibitor project, biochemical, fluorescence polarization, triplicate (AID 2176); conditions: recombinant GSTO1, probe fluorescence polarization; at 5.96 µM; hits give high values;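 note: loss of polarization as inhibitors block binding of rhodamine sulfonate ester activity probe; 0% = GSTO1 with DMSO and 100% = wells lacking GSTO1 enzyme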
Sequence of Glutathione S-transferase omega-1 (Homo sapiens) (P78417 whole entry, looked up): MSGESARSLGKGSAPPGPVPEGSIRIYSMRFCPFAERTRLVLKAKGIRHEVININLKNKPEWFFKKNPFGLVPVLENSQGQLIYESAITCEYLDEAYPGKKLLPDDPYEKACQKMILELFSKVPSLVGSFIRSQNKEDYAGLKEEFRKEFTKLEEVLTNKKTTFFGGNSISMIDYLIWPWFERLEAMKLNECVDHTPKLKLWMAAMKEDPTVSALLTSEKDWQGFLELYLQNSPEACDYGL

[2] = molecular target: Platelet-activating factor acetylhydrolase (Homo sapiens) (UniProt Q13093); experiment: pPAFAH (PLA2G7) enzyme inhibitors, confirmation, biochemical, fluorescence polarization, human (AID 463230;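 active = mean inhibition of the triplicate above the hit cutoff set for the earlier primary screen, cut at about 25% in these data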;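 note: 0% = enzyme with DMSO and 100% = wells lacking pPAFAH enzyme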); conditions: recombinant pPAFAH, FP-Rh probe fluorescence polarization; at 3.39 µM; hits give high values
Sequence of Platelet-activating factor acetylhydrolase (Homo sapiens) (Q13093 whole entry, looked up): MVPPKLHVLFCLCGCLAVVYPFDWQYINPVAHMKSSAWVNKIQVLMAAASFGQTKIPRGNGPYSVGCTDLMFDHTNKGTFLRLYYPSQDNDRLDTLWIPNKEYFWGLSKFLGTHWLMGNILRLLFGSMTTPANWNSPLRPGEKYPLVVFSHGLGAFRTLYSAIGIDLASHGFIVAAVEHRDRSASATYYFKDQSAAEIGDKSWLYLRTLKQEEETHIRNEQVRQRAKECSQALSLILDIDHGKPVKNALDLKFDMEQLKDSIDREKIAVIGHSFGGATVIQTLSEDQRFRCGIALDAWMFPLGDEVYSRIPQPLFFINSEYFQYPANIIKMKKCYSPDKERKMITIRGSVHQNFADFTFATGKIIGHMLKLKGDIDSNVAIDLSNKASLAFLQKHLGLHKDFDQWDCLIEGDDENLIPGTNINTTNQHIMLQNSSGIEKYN

[3] = molecular target: Insulin-degrading enzyme (Homo sapiens) (UniProt P14735); experiment: human IDE inhibitors in live cells, confirmation, fluorescence polarization, HEK cells, FAbetaB substrate (AID 435028;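 active = mean inhibition across triplicate wells above the cutoff set by the earlier primary insulin-degrading enzyme screen, cut at about 16% in these data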;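 note: 0% = DMSO wells and 100% = 60 µM reference IDE inhibitor Ii1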); conditions: FAbetaB cleavage, at 5.59 µM, hits give high values
Sequence of Insulin-degrading enzyme (Homo sapiens) (P14735 whole entry, looked up): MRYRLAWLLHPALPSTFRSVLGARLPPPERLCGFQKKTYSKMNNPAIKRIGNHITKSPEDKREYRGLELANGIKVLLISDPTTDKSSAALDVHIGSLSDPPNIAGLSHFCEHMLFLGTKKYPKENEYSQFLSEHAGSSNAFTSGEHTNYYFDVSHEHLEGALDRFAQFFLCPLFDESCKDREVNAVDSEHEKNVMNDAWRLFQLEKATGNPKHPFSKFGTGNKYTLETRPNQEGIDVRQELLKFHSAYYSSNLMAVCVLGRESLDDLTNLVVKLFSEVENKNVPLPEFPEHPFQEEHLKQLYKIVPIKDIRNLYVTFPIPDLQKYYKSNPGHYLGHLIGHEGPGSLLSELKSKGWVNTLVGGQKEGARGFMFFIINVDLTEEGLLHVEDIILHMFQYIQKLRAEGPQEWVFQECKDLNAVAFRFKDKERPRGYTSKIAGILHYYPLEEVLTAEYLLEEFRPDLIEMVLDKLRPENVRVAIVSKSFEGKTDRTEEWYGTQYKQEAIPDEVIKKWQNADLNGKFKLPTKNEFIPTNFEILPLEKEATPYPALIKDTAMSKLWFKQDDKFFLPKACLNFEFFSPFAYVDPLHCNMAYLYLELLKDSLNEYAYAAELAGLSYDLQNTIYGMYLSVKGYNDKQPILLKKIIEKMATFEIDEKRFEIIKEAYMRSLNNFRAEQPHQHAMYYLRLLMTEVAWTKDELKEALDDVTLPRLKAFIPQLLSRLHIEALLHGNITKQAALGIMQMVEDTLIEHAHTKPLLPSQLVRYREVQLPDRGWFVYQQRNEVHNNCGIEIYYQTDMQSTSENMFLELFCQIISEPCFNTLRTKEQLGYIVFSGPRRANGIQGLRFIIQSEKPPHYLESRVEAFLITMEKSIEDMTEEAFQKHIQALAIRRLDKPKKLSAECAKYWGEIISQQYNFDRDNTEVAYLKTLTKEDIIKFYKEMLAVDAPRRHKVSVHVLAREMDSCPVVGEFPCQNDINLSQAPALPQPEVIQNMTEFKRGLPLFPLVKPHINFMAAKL

[4] = cytotoxicity in HEK cells, cytotoxicity control for IDE inhibitor project, cell-based, luminescence (AID 449730; in the data active = inhibition above about 22%;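 note: 0% = vehicle wells and 100% = reference cytotoxic drug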); conditions: HEK293 cytotoxicity, ATP luminescence; at 5.59 µM; hits give high values
[5] = molecular target: Platelet-activating factor acetylhydrolase IB subunit alpha1 (Homo sapiens) (UniProt Q15102); experiment: PAFAH1B3 enzyme inhibitors, confirmation, biochemical, fluorescence polarization, human (AID 493032;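 active = average inhibition over triplicate runs above the hit cutoff set in the earlier primary screen, cut at about 25% in these data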;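 note: 0% = enzyme with DMSO and 100% = wells lacking PAFAH1B3 protein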); conditions: recombinant PAFAH1B3, FP-Rh activity-based probe, at 3.39 µM, hits give high values
Sequence of Platelet-activating factor acetylhydrolase IB subunit alpha1 (Homo sapiens) (Q15102 whole entry, looked up): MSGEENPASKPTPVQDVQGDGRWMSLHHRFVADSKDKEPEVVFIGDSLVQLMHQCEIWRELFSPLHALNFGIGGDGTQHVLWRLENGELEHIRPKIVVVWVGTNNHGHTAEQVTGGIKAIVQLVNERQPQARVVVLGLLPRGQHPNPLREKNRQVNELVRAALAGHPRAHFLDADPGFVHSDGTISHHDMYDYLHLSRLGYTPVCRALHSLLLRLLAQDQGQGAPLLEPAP

[6] = molecular target: Protein-arginine deiminase type-4 (Homo sapiens) (UniProt Q9UM07); experiment: human PAD4 inhibitors, confirmation, biochemical, fluorescence polarization (AID 488796;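 active = mean inhibition across replicates above the hit cutoff set by the earlier primary screen, cut at about 15% in these data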;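 note: inhibitors block active-site labeling by the probe so polarization falls; 0% = PAD4 with probe and DMSO and 100% = probe without PAD4 enzyme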); conditions: recombinant PAD4, RCA probe fluorescence polarization; at 6.36 µM; hits give high values
Sequence of Protein-arginine deiminase type-4 (Homo sapiens) (Q9UM07 whole entry, looked up): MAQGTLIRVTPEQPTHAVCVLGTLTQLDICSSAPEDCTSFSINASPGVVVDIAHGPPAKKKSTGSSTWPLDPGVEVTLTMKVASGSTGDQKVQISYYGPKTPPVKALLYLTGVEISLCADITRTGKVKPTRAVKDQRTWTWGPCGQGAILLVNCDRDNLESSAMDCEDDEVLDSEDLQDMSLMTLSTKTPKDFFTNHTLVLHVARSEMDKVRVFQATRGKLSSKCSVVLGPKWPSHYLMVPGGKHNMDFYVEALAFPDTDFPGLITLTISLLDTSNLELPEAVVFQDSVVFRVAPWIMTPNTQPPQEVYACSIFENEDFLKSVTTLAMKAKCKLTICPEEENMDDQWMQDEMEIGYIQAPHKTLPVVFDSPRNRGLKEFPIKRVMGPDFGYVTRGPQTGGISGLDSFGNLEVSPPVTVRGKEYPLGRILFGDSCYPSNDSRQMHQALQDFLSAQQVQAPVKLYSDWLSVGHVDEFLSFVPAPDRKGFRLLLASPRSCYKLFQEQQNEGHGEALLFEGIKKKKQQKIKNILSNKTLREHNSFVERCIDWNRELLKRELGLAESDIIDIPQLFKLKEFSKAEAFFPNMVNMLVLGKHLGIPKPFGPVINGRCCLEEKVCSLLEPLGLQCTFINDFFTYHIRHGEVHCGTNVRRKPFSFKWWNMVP

[7] = molecular target: (Lyso)-N-acylphosphatidylethanolamine lipase (Mus musculus) (UniProt Q8VD66); experiment: ABHD4 inhibitors, retest, confirmation, biochemical, fluorescence polarization, mouse (AID 720658;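 active = mean inhibition across replicates above the hit cutoff set in the primary screen, cut at about 30% in these data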;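 note: 0% = wild-type ABHD4 with DMSO and 100% = catalytically dead S159A mutant with DMSO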); conditions: purified mABHD4, FP-Rh probe fluorescence polarization; at 8.92 µM; hits give high values
Sequence of (Lyso)-N-acylphosphatidylethanolamine lipase (Mus musculus) (Q8VD66 whole entry, looked up): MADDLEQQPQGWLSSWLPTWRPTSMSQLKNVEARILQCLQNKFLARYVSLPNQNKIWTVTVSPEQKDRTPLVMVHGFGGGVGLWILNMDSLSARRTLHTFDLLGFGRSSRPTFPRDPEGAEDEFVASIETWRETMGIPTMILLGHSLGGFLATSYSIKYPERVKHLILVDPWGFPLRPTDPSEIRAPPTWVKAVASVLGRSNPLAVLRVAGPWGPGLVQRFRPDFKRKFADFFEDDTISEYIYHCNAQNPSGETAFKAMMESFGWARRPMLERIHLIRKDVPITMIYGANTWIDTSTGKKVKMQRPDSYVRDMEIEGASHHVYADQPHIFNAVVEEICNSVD

[8] = growth loss of phage-infected E. coli expressing H. pylori AddAB, confirmation, AddAB inhibitor project, absorbance, E. coli V3065, T4 phage, triplicate (AID 488942;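 active = mean inhibition above a set limit taken from the earlier primary screen, cut at about 13% in these data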;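 note: higher means less bacterial growth since AddAB block lets phage replicate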); conditions: OD, at 11.9 µM, hits give high values, T4 phage with gene 2 nonsense mutations
[9] = growth loss of RecBCD+ E. coli with mutant T4 phage, counter-screen for AddAB inhibitor project, absorbance, V66 E. coli (AID 488955;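 active = mean inhibition above the mean of solvent-only control wells plus 3 SD, cut at about 4% in these data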;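 note: optical density read after an 18 h incubation at 37 °C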); conditions: OD growth, at 11.9 µM, hits give high values
[10] = bacterial viability inhibition counter-screen, confirmation, counter-screen for AddAB inhibitor project, absorbance (AID 488956; in the data active = inhibition above about 25%); conditions: absorbance (AddAB counterscreen), at 11.9 µM, hits give high values
[11] = molecular target: Serine protease HTRA1 (Homo sapiens) (UniProt Q92743); experiment: HTRA1 protease inhibitors, retest, confirmation, biochemical, fluorescence polarization (AID 540248;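 active = mean inhibition over three repeats above a set limit taken from the earlier primary screen, cut at about 37% in these data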;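 note: 0% = HTRA1 with DMSO and 100% = wells lacking HTRA1; inhibitors block probe binding so polarization drops and inhibition rises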); conditions: recombinant HTRA1, FP-rhodamine activity-based probe, at 5.96 µM, hits give high values
[12] = molecular target: Photoreceptor-specific nuclear receptor (Homo sapiens) (UniProt Q9Y5X4); experiment: NR2E3 agonists, confirmation, biochemical, TR-FRET (AID 2379; in the data active = activation above about 20%); conditions: cell-free NR2E3 corepressor release, 5 h, at 3.98 µM, hits give high values
Sequence of Photoreceptor-specific nuclear receptor (Homo sapiens) (Q9Y5X4 whole entry, looked up): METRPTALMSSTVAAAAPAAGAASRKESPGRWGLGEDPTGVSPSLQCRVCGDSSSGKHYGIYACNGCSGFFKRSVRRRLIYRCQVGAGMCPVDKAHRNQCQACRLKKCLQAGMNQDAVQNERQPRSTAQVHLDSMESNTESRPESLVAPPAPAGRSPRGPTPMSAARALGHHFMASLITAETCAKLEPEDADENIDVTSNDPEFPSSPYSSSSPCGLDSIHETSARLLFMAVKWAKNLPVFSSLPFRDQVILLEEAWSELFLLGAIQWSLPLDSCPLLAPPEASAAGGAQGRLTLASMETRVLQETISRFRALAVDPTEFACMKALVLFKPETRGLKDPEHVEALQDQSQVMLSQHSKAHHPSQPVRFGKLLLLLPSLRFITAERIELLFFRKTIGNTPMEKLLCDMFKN

[13] = molecular target: Peroxisome proliferator-activated receptor gamma (Homo sapiens) + Nuclear receptor corepressor 2 (Homo sapiens) (UniProt P37231+Q9Y618); experiment: agonists of PPARg-NCOR2 corepressor interaction, counter-screen for NR2E3 agonist project, biochemical, TR-FRET (AID 504787; in the data active = inhibition above about 20%;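 note: 0% = DMSO vehicle and 100% = wells without protein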); conditions: TR-FRET PPARg-NCOR2 coregulator interaction, at 3.98 µM, hits give high values
[14] = molecular target: Oxytocin receptor (Homo sapiens) (UniProt P30559); experiment: human OXTR agonists, confirmation, fluorescence, CHO-OTR cells, triplicate (AID 434963;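 active = mean activation above about 20% derived from the earlier single-dose screen, limit read from the data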;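 note: peak over minimum fluorescence ratio per well during a 100 second FLIPR read; 0% = DMSO alone and 100% = oxytocin high control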); conditions: Fluo-8 calcium fluorescence, agonist, at 3 µM, hits give high values
Sequence of Oxytocin receptor (Homo sapiens) (P30559 whole entry, looked up): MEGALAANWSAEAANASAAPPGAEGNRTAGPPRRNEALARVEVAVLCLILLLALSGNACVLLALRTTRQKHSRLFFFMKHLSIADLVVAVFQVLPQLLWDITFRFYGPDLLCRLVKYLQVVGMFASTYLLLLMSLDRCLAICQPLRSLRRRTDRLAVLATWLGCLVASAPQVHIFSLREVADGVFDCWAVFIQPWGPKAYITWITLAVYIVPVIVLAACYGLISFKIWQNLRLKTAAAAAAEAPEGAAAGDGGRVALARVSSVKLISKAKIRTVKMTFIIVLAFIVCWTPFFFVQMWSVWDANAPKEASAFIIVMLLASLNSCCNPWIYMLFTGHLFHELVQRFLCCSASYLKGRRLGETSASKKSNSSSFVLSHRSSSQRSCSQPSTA

[15] = molecular target: Vasopressin V1a receptor (Homo sapiens) (UniProt P37288); experiment: V1a receptor agonists, calcium signal, counter-screen for OXTR agonist project, triplicate, fluorescence, CHO-V1R cells (AID 434991;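 active = mean activation over triplicate exceeds the hit threshold set in the earlier primary screen, cut at about 20% in these data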;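 note: peak over basal fluorescence ratio within a 100 second read; 0% = DMSO alone and 100% = 3 nM vasopressin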); conditions: Fluo-8 calcium fluorescence, at 3 µM, hits give high values
Sequence of Vasopressin V1a receptor (Homo sapiens) (P37288 whole entry, looked up): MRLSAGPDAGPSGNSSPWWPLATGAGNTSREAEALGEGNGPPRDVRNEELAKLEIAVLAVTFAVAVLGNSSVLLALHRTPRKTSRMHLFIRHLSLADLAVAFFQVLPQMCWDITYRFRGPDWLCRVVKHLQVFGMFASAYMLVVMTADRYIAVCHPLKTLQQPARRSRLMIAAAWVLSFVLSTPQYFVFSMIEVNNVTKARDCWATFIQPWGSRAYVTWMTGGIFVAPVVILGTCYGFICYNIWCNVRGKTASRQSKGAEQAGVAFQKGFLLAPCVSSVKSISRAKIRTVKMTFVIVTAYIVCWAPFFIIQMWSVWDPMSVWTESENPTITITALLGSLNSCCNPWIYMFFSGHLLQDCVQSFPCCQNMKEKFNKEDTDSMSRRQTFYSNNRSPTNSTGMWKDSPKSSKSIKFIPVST

For `CCC1(CC)Cc2ccccc2-c2nc(CCl)[nH]c(=O)c21`, the inhibition [1] was 94% (active).
Work on `NNC(=O)c1oc2nc(-c3ccccc3)cc(-c3ccco3)c2c1N` yielded an inhibition [1] of 3.35% and an inhibition [2] of 18.2%.
For `COc1ccccc1CCCNC(=O)C1CCC(=O)N(CCN2CCOCC2)C1` (stereo unspecified), the inhibition [1] was 5.53%.
With `COC(=O)c1ccc(CSc2nncn2N)cc1` the inhibition [1] was 1.78%.
With `CC(=O)N(C1=C(Cl)C(=O)c2ccccc2C1=O)c1ccc(C(=O)O)cc1` the inhibition [1] was 77.8% (active), the inhibition [3] was 164% (active) and the inhibition [4] was 14.1%. The inhibition [5] was 25.6% (active).
`CCOc1c(Br)cc(/C=C2\C(=O)N(CCC#N)N=C2C)cc1OC` showed an inhibition [1] of 3.85% and an inhibition [6] of -1.18%.
With `COc1ccc(C(C(=O)NC2CCCCC2)N(C(=O)CCl)c2ccccc2Cl)cc1` (stereo unspecified) the inhibition [1] was 45% (active).
In the case of `COC1=C(N2CCOCC2)C(=O)c2ccccc2C1=O`, the inhibition [1] is reported as 28.9%.
For `O=C(CCl)Nc1cccc(CP(=O)(c2ccccc2)c2ccccc2)c1`, the inhibition [1] was 90.4% (active).
For `O=[N+]([O-])c1ccc(C=Nc2ccc(Cl)cc2Cl)s1`, the inhibition [1] was 11.6%.
Work on `Cc1[nH][nH]c(=O)c1C(c1ccc(-c2ccc(Cl)cc2)o1)c1c(C)[nH][nH]c1=O` yielded an inhibition [1] of 22.6% and an inhibition [6] of 2.58%.
With `O=C(c1cccnc1)N(c1cc2sc(=O)oc2c2ccccc12)S(=O)(=O)c1ccccc1` the inhibition [1] was 6.84%, the inhibition [3] was 3.36% and the inhibition [4] was 10.9%. It also gave an inhibition [7] of 17.6%.
With `O=C(c1[nH]ncc1-c1ccc(Cl)cc1)C1CO1` (stereo unspecified) the inhibition [1] was 79.6% (active), the inhibition [8] was 57.3% (active) and the inhibition [9] was 7.58% (active). For the same molecule, the inhibition [10] was 34.3% (active).
With `CCN(C(=O)COC(=O)c1cc(NS(=O)(=O)c2ccc(Cl)c([N+](=O)[O-])c2)ccc1O)C1CCCCC1` the inhibition [1] was 32.6%.
`COc1ccc(-c2csc(Nc3ccc(O)cc3)n2)cc1` gave an inhibition [1] of 7.69%.
For `COC(=O)CCCC1=CC2=CC(=O)C(C)(OC(=O)c3cccs3)C(=O)C2=CN1CC1CC1` (stereo unspecified), the inhibition [1] was 30.3% and the inhibition [6] was 1.6%.
In the case of `COC(=O)CCCC1=CC2=C(c3ccccc3)C(=O)C(C)(OC(=O)C3CCCC3)C(=O)C2=CN1c1ccc(OC)cc1` (stereo unspecified), the inhibition [1] is reported as 16.9%.
With `Cn1c(SCC(=O)N/N=C/c2ccc(O)c(O)c2)nc2ccccc21` the inhibition [1] was 3.76%, the inhibition [11] was 72.4% (active) and the inhibition [7] was 14.6%.
For `O=C(Nc1cc(N2CCOCC2)ncn1)NC1(C(F)(F)F)Oc2ccc(Cl)cc2O1` (stereo unspecified), the inhibition [1] was 8.59%.
Work on `C[n+]1ccccc1C1CCCC/C1=N\Nc1ccc([N+](=O)[O-])cc1[N+](=O)[O-]` (stereo unspecified) yielded an inhibition [1] of 6.21%.
Work on `C=CCNC(=O)c1ccccc1SCc1c(C)noc1C` yielded an inhibition [1] of 3.92%.
Molecule `CC/C(=N/Nc1ccccc1)c1cnnc(SC)n1` has an inhibition [1] of 9.56%.
Work on `COc1ccc(S(=O)(=O)N2CCOCC2)cc1NC(=O)CSc1ncnc2ccccc12` yielded an inhibition [1] of 15.2% and an inhibition [6] of 0.87%.
For `O=c1c(/C=N/O)coc2ccc(Cl)cc12`, the inhibition [1] was 4.5%.
Work on `CC(C)(C)n1cnnc1Sc1ccc([N+](=O)[O-])cn1` yielded an inhibition [1] of 28.1%.
With `Cc1ccc(SCC2=NNC(=O)C2)cc1` the inhibition [1] was 11.5%.
In the case of `Oc1c(C=Nc2cccc3nsnc23)ccc2ccccc12`, the inhibition [1] is reported as 69.9% (active) and the inhibition [6] is reported as -54.5%.
In the case of `CC(C)(C)OC(=O)c1c(N)n(CCCN2CCCC2=O)c2nc3ccccc3nc12`, the inhibition [1] is reported as 57.9% (active).
`c1coc(-c2nc3nc4ccccc4n3nc2-c2ccco2)c1` gave an inhibition [1] of 16.5%.
`O=C(Cc1cc(=O)[nH][nH]1)N/N=C/c1ccccc1[N+](=O)[O-]` showed an inhibition [1] of 5.98%.
For `N#Cc1c(N)nc2c3c(sc(=N)c2c1N)NC(=O)CC3c1ccccc1Cl` (stereo unspecified), the activation (reported as inhibition) [12] was -9.26% and the inhibition [13] was -7.41%.
Work on `COc1ccc(Cl)cc1NC(=O)NCC1CCN(Cc2ccccc2F)CC1` yielded an activation [14] of 7.35% and an activation [15] of 6.95%.
